Measured values published in the antibiotic and cytotoxicity screens of Wong et al. (2023).
In all, about 39,000 compounds went through this assay and about 1,500 (3.8%) were called active. What follows is part of a selection rich in actives, with near analogues and random picks from the rest.

system: HSkMC (human skeletal muscle cells); test: cytotoxicity call (relative viability < 0.9); conditions: 10 µM

Structure (SMILES) | cytotoxicity call
CC(=O)O[C@H]1C[C@@H]2CC[C@@H]3[C@H](CC[C@@]4(C)[C@H]3C[C@H]([N+]3(C)CCCCC3)[C@@H]4OC(C)=O)[C@@]2(C)C[C@@H]1[N+]1(C)CCCCC1 | inactive
C[C@H]1[C@H](O)[C@@H](C)/C=C\C=C/CC\C=C/C=C\C=C/C=C\[C@@H](O[C@@H]2O[C@H](C)[C@@H](O)[C@H](N)[C@@H]2O)C[C@H]2O[C@@](O)(C[C@@H](O)[C@@H]2C(=O)O)C[C@@H](O)[C@@H](O)CC[C@@H](O)C[C@@H](O)C[C@@H](O)CC(=O)O[C@H]1C | inactive
CC(C)(C)NCC(O)c1ccccc1Cl.Cl (configuration not stated) | inactive
COC(=O)NC(=S)Nc1ccccc1NC(=S)NC(=O)OC | active
O=[N+]([O-])C(Br)(CO)CO [listing 2 of 2 here] | active
CC(=O)O[C@H]1C[C@@H](OC(C)=O)C(C)(C)[C@@H]2C[C@@H](OC(C)=O)[C@]3(C)[C@H](CC[C@@]4(C)[C@H](c5ccoc5)C[C@H]5O[C@@]534)[C@@]12C | inactive
COC(=O)[C@@]1(Cc2ccccc2N=[N+]=[N-])N=C(c2ccc(OCCCO)cc2)O[C@H]1c1ccccc1CN=[N+]=[N-] | inactive
O=C(NC(O)C(Cl)(Cl)Cl)NC(O)C(Cl)(Cl)Cl (configuration not stated) | inactive
Cc1cc(C(C#N)c2ccc(Cl)cc2)c(Cl)cc1NC(=O)c1cc(I)cc(I)c1O (configuration not stated) | inactive
Cc1nc([N+](=O)[O-])c(N2CCNCC2)[nH]1 | inactive
CC(C)CC1C(=O)N2CCCC2C2(O)OC(NC(=O)C3C=C4c5cccc6[nH]c(Br)c(c56)CC4N(C)C3)(C(C)C)C(=O)N12.CS(=O)(=O)O (configuration not stated) | inactive
CCN1C[C@]2(OC(=O)c3ccccc3NC(C)=O)CC[C@H](OC)[C@@]34[C@@H]2C[C@@H]([C@@H]13)[C@@]1(O)C[C@H](OC)[C@H]2C[C@@H]4[C@]1(O)[C@H]2OC | inactive
O=[N+]([O-])C(Br)(CO)CO [listing 1 of 2 here] | active
CC1(C)C(=O)C=CC2(C)C1CC(O)C1(C)C2CCC2(C)C(c3ccoc3)OC(=O)C3OC321 (configuration not stated) | inactive
C[C@@]1(C(=O)O)[C@H]2CC[C@@H](O2)[C@@]1(C)C(=O)O | active
CC12CC(=O)C3C(CCC4=CC(=O)CCC43C)C1CCC2=O (configuration not stated) | inactive
Cc1cc2c(C(C)C)c(O)c(O)c(C=O)c2c(O)c1-c1c(C)cc2c(C(C)C)c(O)c(O)c(C=O)c2c1O [listing 2 of 2 here] | active
CO[C@@H]1C[C@@H](C[C@H]2CC[C@H](C)[C@H]([C@@H](C)C(=O)O)O2)O[C@]2(O[C@](C)([C@H]3CC[C@@](C)([C@H]4O[C@@H]([C@H]5O[C@@](O)(CO)[C@H](C)C[C@@H]5C)C[C@@H]4C)O3)C[C@H]2C)[C@@H]1C | active
COc1c(C[C@@H](C)O)c2c3c(C[C@@H](C)O)c(OC)c(=O)c4c(O)cc5c(c6c(cc(O)c(c1=O)c62)OCO5)c43 | active
CC[C@@]1(O)C[C@H](O[C@H]2C[C@H](N(C)C)[C@H](O)[C@H](C)O2)c2c(cc3c(c2O)C(=O)c2c(O)ccc(O)c2C3=O)[C@H]1C(=O)OC | inactive
CCOC(=O)c1c(CN2CCN(c3ccccc3)CC2)n(Cc2ccccc2)c2cc(Br)c(O)cc12 | active
c1cc2c(cc1CN1CCNCC1)OCO2 | inactive

Structure (SMILES) | cytotoxicity call
CC(C)(C)OC(=O)N[C@H]1[C@@H]2CNC[C@@H]21 | inactive
NC(=O)c1cn([C@@H]2O[C@H](CO)[C@@H](O)[C@H]2O)c2ncnc(N)c12 | inactive
CC1=NCCc2c1[nH]c1cc(O)ccc21.Cl.O.O | inactive
O=c1[nH]c2ccccc2n1CCCN1CCC(n2c(=O)[nH]c3cc(Cl)ccc32)CC1 | inactive
CCC1=C[C@@H]2[C@H](C1)C[C@]2(CN)CC(=O)O | inactive
COC(=O)[C@]1(Cc2ccccc2N=[N+]=[N-])N=C(c2ccc(OCCCO)cc2)O[C@@H]1c1ccccc1CN=[N+]=[N-] | inactive
CN1C(=O)[C@@]23C[C@]4([C@@]56C[C@]78SS[C@](CO)(C(=O)N7[C@@H]5Nc5ccccc56)N(C)C8=O)c5ccccc5N[C@H]4N2C(=O)[C@@]1(CO)SS3 | active
CC(C)N(C)C[C@H]1CO[C@]2(CNCCOC2)C1 | inactive
NC1(c2ccc(Cl)cc2)CC1 | inactive
Cc1ccc(N2CCO[C@@H]3CNCC[C@H]3C2)nn1 | inactive
Cc1ccc(OC(=O)N(C)C[C@H]2OCc3ccccc3-c3c(n(C)c4ccccc34)C(=O)N([C@@H](C)CO)C[C@@H]2C)cc1 | inactive
CN(C)c1ccc(CCN)cc1 | inactive
COC(=O)[C@@H](N)CCCNC(N)=N[N+](=O)[O-] | inactive
C[C@H](CO)N1C[C@H](C)[C@@H](CN(C)C(=O)Oc2ccc3ccccc3c2)OCc2cnnn2CCCC1=O | inactive
NC1N[C@H]2CCCC[C@@H]2N1 | inactive
COc1cc2c3cc1Oc1c(OC)c(OC)cc4c1C(Cc1cccc(c1)Oc1ccc(c(O)c1)CC3N(C)CC2)N(C)CC4.Cl.Cl (configuration not stated) | inactive
CCOC(=O)c1c(CN2CCN(Cc3ccccc3)CC2)n(Cc2ccccc2)c2cc(Br)c(O)cc12 | active
CC12C(=O)OC(=O)C1(C)C1CCC2O1 (configuration not stated) | inactive
C[C@H]1CN([C@@H](C)CO)C(=O)CCCn2cc(nn2)CO[C@H]1CN(C)C(=O)Oc1ccc2ccccc2c1 | inactive
COc1ccc2c(c1)C[C@H](N)C2 | inactive
N.N.[Cl][Pt][Cl] | inactive
CN1CCOCC12CCN(c1ncccn1)CC2 | inactive

Structure (SMILES) | cytotoxicity call
O=C(O)CNCP(=O)(O)O | inactive
CN1C(=O)[C@]23CC4=CC=C[C@H](O)[C@H]4N2C(=O)[C@@]1(CO)SS3 | active
COP(=O)(OC)OC(Br)C(Cl)(Cl)Br (configuration not stated) | inactive
Oc1ccc(Cl)cc1Cc1cc(Cl)ccc1O | inactive
N[C@@H](Cc1ccc(O)cc1)C(=O)NCC(=O)NCC(=O)O | inactive
c1ccc2cc3c(cc2c1)-c1cccc2cccc-3c12 | inactive
Cc1cc(N(C)C)ccc1C[C@@H](C)N | inactive
Cn1ccnc1CN1CCC[C@]2(CCNC2=O)C1 | inactive
Nc1c[n+](CCc2ccccc2)no1 | inactive
O=c1[nH]c2ccccc2n1C1CCN(Cc2ccc(-c3nc4cc5[nH]cnc5cc4nc3-c3ccccc3)cc2)CC1 | active
O/N=C1\CN2CCC1CC2 | inactive
N[C@@H](c1ccccc1)[C@H](O)c1ccccc1 | inactive
CCn1cnc2c(Nc3cccc(Cl)c3)nc(N[C@@H]3CCCC[C@@H]3N)nc21 | active
Cc1cc2c(C(C)C)c(O)c(O)c(C=O)c2c(O)c1-c1c(C)cc2c(C(C)C)c(O)c(O)c(C=O)c2c1O [listing 1 of 2 here] | inactive
CC(C)CC(CN)CC(=O)O (configuration not stated) | inactive
C[C@@H]1CN([C@@H](C)CO)C(=O)c2c(c3ccccc3n2C)-c2ccccc2CO[C@@H]1CN(C)C(=O)Oc1ccccc1 | inactive
O=C(NC(=O)c1c(F)cccc1F)Nc1cc(Cl)c(OC(F)(F)C(F)C(F)(F)F)cc1Cl (configuration not stated) | inactive
C1COC2(CCOCC2)CN1 | inactive
C=C(C)[C@@H]1CCC(C)=C[C@H]1c1c(OC)cc(C)cc1OC | inactive
O=C1[O][Pt]2([NH][C@@H]3CCCC[C@H]3[NH]2)[O]C1=O | active
Nc1ccc2c(c1)Cc1ccccc1-2 | inactive
COCC(=O)N[C@@H]1[C@@H]2CNC[C@@H]21 | inactive

Structure (SMILES) | cytotoxicity call
C[C@H]1O[C@H](n2cnc3c(N)ncnc32)C[C@@H]1O | inactive
CC1OC(OC2C(O)C(O)C(O)C(O)C2O)C(N)CC1NC(=N)C(=O)O.Cl (configuration not stated) | inactive
Cn1cc([C@@]23C[C@]2(C)COC3=O)cn1 | inactive
C=C(C)C1C2OC(=O)C1C1(O)CC3OC34C(=O)OC2C14C (configuration not stated) | inactive
CC1OC(OC2C=C3CCC4C(CCC5(C)C(c6ccc(=O)oc6)CCC45O)C3(C)CC2)C(O)C(O)C1O (configuration not stated) | active
Cc1cc(O)c2c(=O)c3c(O)cc(O)c4c5c(O)cc(O)c6c(=O)c7c(O)cc(C)c8c1c2c(c34)c(c78)c65 | active
CCCCCCCCCCCCCCCC[n+]1ccccc1.[Cl-] | active
NCCc1ccc(O)cc1 [listing 2 of 2 here] | inactive
C1COC2(CCNCC2)OC1 | inactive
O=[N+]([O-])c1ccc(N(CCO)CCO)c2c1no[n+]2[O-] | active
COC(=O)C[C@](O)(CCC(C)(C)O)C(=O)O[C@@H]1C(OC)=C[C@]23CCCN2CCc2cc4c(cc2[C@H]13)OCO4 | active
O=C(CBr)N1CC([N+](=O)[O-])([N+](=O)[O-])C1 | inactive
CN(C)C(=O)[C@@]1(Cc2ccccc2CN=[N+]=[N-])N=C(c2ccc(OCCCO)cc2)O[C@H]1c1ccccc1N=[N+]=[N-] | inactive
C[C@]12CC[C@]3(C)OC[C@](CO)(CO1)N23 | inactive
O=[N+]([O-])c1cc([As](=O)(O)O)ccc1O | inactive
Cn1cc(N2C[C@@H]3CN(CCO)C[C@@H]3C2=O)cn1 | inactive
CCCCC[C@H]1C(=O)O[C@H](C)[C@H](NC(=O)c2cccc(NC=O)c2O)C(=O)O[C@@H](C)[C@@H]1OC(=O)CC(C)C | inactive
NCCc1ccc(O)cc1 [listing 1 of 2 here] | inactive
C=CCC1(O)CCC2C3CCC4=CCCCC4C3CCC21C (configuration not stated) | active
CC(C)=CCCC1(C)C=Cc2c(O)c3c(c(CC=C(C)C)c2O1)OC12C(=CC4CC1C(C)(C)OC2(CC=C(C)C(=O)O)C4O)C3=O (configuration not stated) | active
Cc1ccc(C2(CN)CCCCC2)cc1 | inactive
